A selection: hits, their analogues and other compounds. The true share with any hit is near 4.8%.
hcDAF-12 act – H. contortus DAF-12 activation, primary screen; activation, % at 6.8 µM; HEK293 hcDAF-12 lit1-tk-luc reporter, luminescence; 0% DMSO, 100% Δ7-dafachronic acid; AID 652067; 370,000 compounds, 1.4% hits;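 active = activation above the mean of all tested compounds plus 3 SD, cut at about 5.5% in these data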;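 note: 100% = response to 3 µM Δ7-dafachronic acid high control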
ssDAF-12 act – activates DAF-12 receptor from parasite S. stercoralis; HEK293 ssDAF-12/GRIP1 lit1-tk-luc reporter, luminescence; % of 3 µM dafachronic acid response; 370,000 compounds, 1% hits; activation, % at 6.8 µM;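 active = activation above the mean over all tested compounds plus 3 SD, cut at about 0.9% in these data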;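 note: 0% = DMSO-only wells and 100% = 3 µM delta7-dafachronic acid wells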
hgDAF12 agonist – hgDAF-12 agonism, primary luciferase screen. HEK293 GAL4-hgDAF12 UAS-luciferase reporter, agonist luminescence; normalized to butyrate control. activation, % at 6.8 µM. 370,000 compounds, 1.8% hits;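 active = activation above a cutoff set at the mean of all screened compounds plus 3 SD, cut at about 10% in these data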;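 note: 0% = DMSO wells and 100% = sodium butyrate wells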
SMARCA2 act – activators of SMARCA2 function; AID 652017; MG213 cells, MMTV-luciferase reporter, dexamethasone, overnight; activation, % at 9.1 µM; 370,000 compounds, 1% hits; in the data active = activation above about 7.8%;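 note: 0% = vehicle wells and 100% = reference activator wells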
DAX1 inh-1 – inhibitors of DAX1 repression of SF-1 activated StAR promoter. inhibition, % at 6.8 µM. AID 652010. HEK293T StAR-luciferase reporter, SF-1/DAX-1 repression relief. 370,000 compounds, 1.1% hits;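 active = inhibition above the mean over all tested compounds plus 3 SD, cut at about 3.6% in these data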;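 note: 0% = DAX-1 cells with DMSO and 100% = cells lacking DAX-1 with DMSO; higher inhibition means more luminescence from relief of DAX-1 repression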
DAX1 inh-2 – inhibits human nuclear receptor DAX1; P51843; HEK293 Gal4-DAX1 luciferase reporter, luminescence; inhibition, % at 6.75 µM; 340,000 compounds, 0.99% hits; AID 504766;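 active = inhibition above the mean over all tested compounds plus 3 SD, cut at about 4.2% in these data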;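 note: 0% = DAX1-transfected cells with DMSO and 100% = empty-vector control cells with DMSO; inhibition shows as a rise in luminescence from relieved DAX1 repression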
Target sequence (P51843 207-470 limits assumed): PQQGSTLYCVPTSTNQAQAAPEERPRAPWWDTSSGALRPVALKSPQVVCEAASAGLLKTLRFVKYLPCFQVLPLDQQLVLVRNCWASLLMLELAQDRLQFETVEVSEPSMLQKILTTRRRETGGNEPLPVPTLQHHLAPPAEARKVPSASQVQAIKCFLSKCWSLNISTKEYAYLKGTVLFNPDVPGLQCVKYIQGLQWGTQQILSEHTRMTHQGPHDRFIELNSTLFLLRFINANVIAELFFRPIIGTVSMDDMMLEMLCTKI
* hit, by the source's call.

For COC1CC2C=C(C)C=CC=CC(=O)NC(c3ccccc3)CC=CCCC(O)CC(=O)C2=C1O (stereo unspecified) the results were hcDAF-12 act -5, ssDAF-12 act -2, hgDAF12 agonist -11, SMARCA2 act -5 and DAX1 inh-1 -6.
CC(C)(C)NC(=O)CN1C(=O)[C@@H](Cc2c[nH]c3ccccc23)N=C(c2ccccc2)c2ccccc21 was read as hcDAF-12 act 1, ssDAF-12 act -1, hgDAF12 agonist -1, SMARCA2 act -3 and DAX1 inh-1 -1.
COc1ccc(NP2(=O)NCCCN2)cc1 was read as hcDAF-12 act -1, ssDAF-12 act -1, hgDAF12 agonist 1, SMARCA2 act -1, DAX1 inh-1 1 and DAX1 inh-2 -1.
Screening CN(C)C(=O)Oc1ccc(C(=O)c2ccccc2)cc1 returned hcDAF-12 act 3, ssDAF-12 act -1, hgDAF12 agonist 6, SMARCA2 act 7.9*, DAX1 inh-1 1 and DAX1 inh-2 0.
For O=C(CCn1nc(-c2ccc(Cl)cc2)ccc1=O)N1CCC2(CC1)OCCO2 the results were hcDAF-12 act -1, ssDAF-12 act -2, hgDAF12 agonist 1, SMARCA2 act 4, DAX1 inh-1 0 and DAX1 inh-2 1.
Screening COc1ccc2c3c([nH]c2c1)C(C)NCC3 (stereo unspecified) returned hcDAF-12 act 2, ssDAF-12 act -1, hgDAF12 agonist -1, SMARCA2 act 1, DAX1 inh-1 0 and DAX1 inh-2 -1.
Cc1ccc(-c2nn(Cc3ccccc3)cc2C(=O)O)cc1 was read as hcDAF-12 act 3, ssDAF-12 act 0, hgDAF12 agonist 1, SMARCA2 act 2, DAX1 inh-1 0 and DAX1 inh-2 5.3*.
CC(C)NS(=O)(=O)c1ccc(OCC(=O)N2CCN(C)CC2)cc1 was read as hcDAF-12 act 0, ssDAF-12 act -1, hgDAF12 agonist 6, SMARCA2 act 0, DAX1 inh-1 0 and DAX1 inh-2 4.4*.
`CCn1c(O)c(/C=N/NC(=O)c2ccncc2)c(=O)[nH]c1=S` gave hcDAF-12 act 0, ssDAF-12 act -1, hgDAF12 agonist 0, SMARCA2 act 0, DAX1 inh-1 -1 and DAX1 inh-2 2.
O=C(Nc1nccs1)c1c(O)c2c(n(Cc3ccco3)c1=O)CCCC2 was read as hcDAF-12 act 5, ssDAF-12 act 1.3*, hgDAF12 agonist 1, SMARCA2 act -3, DAX1 inh-1 0 and DAX1 inh-2 1.
Screening COc1ccc(N2C(=O)NC(=O)/C(=C/c3cccc(OC(=O)c4cccs4)c3)C2=O)cc1Cl returned hcDAF-12 act 5.8*, ssDAF-12 act -1, hgDAF12 agonist 1, SMARCA2 act -1 and DAX1 inh-1 0.
For CN(C)C(Cc1ccccc1)C(=O)c1ccccc1 (stereo unspecified) the results were hcDAF-12 act -1, ssDAF-12 act 0, hgDAF12 agonist 0, SMARCA2 act -2, DAX1 inh-1 0 and DAX1 inh-2 0.
Screening OC12CCCCC1C(c1ccccc1)NCC2 (stereo unspecified) returned hcDAF-12 act -1, ssDAF-12 act -1, hgDAF12 agonist 4, SMARCA2 act 6, DAX1 inh-1 0 and DAX1 inh-2 4.3*.
`CC(=O)Nc1ccc(C2CN(C)CC2C(=O)c2ccc(Cl)cc2)cc1` (stereo unspecified) gave hcDAF-12 act 0, ssDAF-12 act -1, hgDAF12 agonist 1, SMARCA2 act 0, DAX1 inh-1 4.2* and DAX1 inh-2 0.
N[C@@H](Cc1ccc(N(CCCl)CCCl)cc1)C(=O)O was read as hcDAF-12 act -1, ssDAF-12 act -1, hgDAF12 agonist -2, SMARCA2 act 3, DAX1 inh-1 -2 and DAX1 inh-2 -1.
For COc1cccc2c1C(=O)c1c(O)c3c(c(O)c1C2=O)CC(O)(C(C)=NO)CC3OC1CC(N)C(O)C(C)O1 (stereo unspecified) the results were hcDAF-12 act 5, ssDAF-12 act 1.9*, hgDAF12 agonist 3, SMARCA2 act -7, DAX1 inh-1 -3 and DAX1 inh-2 -3.
Screening CCCCOC(=O)C1=C(N)OC2=C(C(=O)CCC2)[C@]12C(=O)Nc1ccccc12 returned hcDAF-12 act 2, ssDAF-12 act 0, hgDAF12 agonist 4, SMARCA2 act -4, DAX1 inh-1 0 and DAX1 inh-2 0.
`CC(C)C(C(=O)NC(C)(C)C)N1C(=O)CN=C(c2ccccc2)c2ccccc21` (stereo unspecified) gave hcDAF-12 act -2, ssDAF-12 act -2, hgDAF12 agonist -4, SMARCA2 act 0 and DAX1 inh-1 -1.
For C[C@H]1CN([C@@H](C)CO)C(=O)CCCn2cc(nn2)CO[C@@H]1CN(C)C(=O)Oc1cccc2ccccc12 the results were hcDAF-12 act -2, ssDAF-12 act 0, hgDAF12 agonist 3, SMARCA2 act 3 and DAX1 inh-1 0.
For O=C1NC(=S)NC(=O)C12C(c1ccc(F)cc1)NC(=S)NC2c1ccc(F)cc1 (stereo unspecified) the results were hcDAF-12 act 2, ssDAF-12 act -1, hgDAF12 agonist 2, SMARCA2 act -1, DAX1 inh-1 0 and DAX1 inh-2 -1.
`CCOP(=O)(OCC)C1(C(=O)O)CCCC1` gave hcDAF-12 act -1, ssDAF-12 act -1, hgDAF12 agonist 0, SMARCA2 act -4, DAX1 inh-1 -1 and DAX1 inh-2 5.1*.
`Cc1ccccc1CCNCc1cc2cccc(C)c2[nH]c1=O` gave hcDAF-12 act 3, ssDAF-12 act 1.0*, hgDAF12 agonist -2, SMARCA2 act -1, DAX1 inh-1 0 and DAX1 inh-2 5.6*.
For CC(c1ccccc1)n1cc(C(=O)NC2CCCC2)nn1 (stereo unspecified) the results were hcDAF-12 act -1, ssDAF-12 act -1, hgDAF12 agonist 0, SMARCA2 act -3 and DAX1 inh-1 -1.
Screening S=P(c1ccccc1)(c1ccccc1)c1c[n+](Cc2ccccc2)c2ccccn12 returned hcDAF-12 act 0, ssDAF-12 act -2 and hgDAF12 agonist -5.
Screening Cc1c(C(c2ccc(O)cc2)c2c(O)c3ccccc3oc2=O)c(=O)n(-c2ccccc2)n1C (stereo unspecified) returned hcDAF-12 act -1, ssDAF-12 act -1, hgDAF12 agonist -1, SMARCA2 act 1, DAX1 inh-1 0 and DAX1 inh-2 -1.
CN1CC(C(=O)c2ccc(F)cc2)C(c2ccc(F)cc2)C1 (stereo unspecified) was read as hcDAF-12 act 4, ssDAF-12 act -1, hgDAF12 agonist 0, SMARCA2 act 2, DAX1 inh-1 0 and DAX1 inh-2 0.
For N=C1c2ccccc2CN1NC(=O)c1ccccc1 the results were hcDAF-12 act -1, ssDAF-12 act 0, hgDAF12 agonist 5, SMARCA2 act 0, DAX1 inh-1 0 and DAX1 inh-2 0.
`O=C(O)Cn1cc(/C=C2\C(=O)NC(=O)N(c3ccc(Br)cc3)C2=O)c2ccccc21` gave hcDAF-12 act 5.6*, ssDAF-12 act 1.2*, hgDAF12 agonist 3, SMARCA2 act -5, DAX1 inh-1 0 and DAX1 inh-2 -1.

Assay outcomes from PubChem.
